HEK cytotox: kills HEK 293 cells | HEK 293 viability, ATP luminescence (CellTiter-Glo), 48-72 h | Potency, µM (doses to about 115 µM), inactives show top-dose activity change, negative = cytotoxicity, actives largely listed as inhibitors | hit rate 6.6% among 94,000 | AID 1345083; note: nearly all actives have a fitted effect of over 60% in size
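Cells seeded first (HEK 293, 250 cells/well), then compound added by pintool. Incubation ran 48 or 72 hr at 37 degree Celsius. CellTiter-Glo was added and luminescence imaged after 10 min at room temperature.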
GPT2 inh: inhibitors of human GPT2 alanine aminotransferase. Potency, µM (highest dose often 57.7 µM), for inactives: at the top dose activity change, negative = inhibition, usual class: inhibitors. Recombinant GPT2, coupled pyruvate oxidase/HRP Amplex Red fluorescence. Q8TD30. hit rate 0.25% among 100,000; note: nearly all actives have a fitted effect of over 60% in size
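Recombinant GPT2 (10ng/uL) with 250uM a-KG and 2mM L-alanine, 30 min at room temperature, in HEPES pH 7.5 buffer. Pyruvate detected by pyruvate oxidase/HRP/Amplex Red fluorescence after 30 min in the dark; AOA (50uM) as positive control.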
Luciferase inh: inhibitors of firefly (Photinus pyralis) luciferase. P08659. purified P. pyralis luciferase, luminescence, biochemical. hit rate 2.5% among 76,000. Potency, µM (top dose mostly 115 µM), usual class: inhibitors; note: nearly all actives have a fitted effect of over 65% in size
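FLuc 10nM, D-luciferin 10uM, ATP 10uM, Mg acetate 10mM, Tris acetate pH 7.5, Tween/BSA; cpd qHTS; enzyme added last; CCD luminescence.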
NPR1 antag: blocks ANP-stimulated signaling of human Npr1 receptor. HEK293 hNpr1 GloSensor cGMP, ANP-stimulated luminescence. hit rate 1.6% among 76,000. Potency, µM (top dose mostly 46.3 µM), for inactives: at the highest dose activity change, negative = inhibition, hits mostly inhibitors; calls by dose curve; note: nearly all actives have a fitted effect of over 60% in size
Target sequence (P16066 whole entry, looked up): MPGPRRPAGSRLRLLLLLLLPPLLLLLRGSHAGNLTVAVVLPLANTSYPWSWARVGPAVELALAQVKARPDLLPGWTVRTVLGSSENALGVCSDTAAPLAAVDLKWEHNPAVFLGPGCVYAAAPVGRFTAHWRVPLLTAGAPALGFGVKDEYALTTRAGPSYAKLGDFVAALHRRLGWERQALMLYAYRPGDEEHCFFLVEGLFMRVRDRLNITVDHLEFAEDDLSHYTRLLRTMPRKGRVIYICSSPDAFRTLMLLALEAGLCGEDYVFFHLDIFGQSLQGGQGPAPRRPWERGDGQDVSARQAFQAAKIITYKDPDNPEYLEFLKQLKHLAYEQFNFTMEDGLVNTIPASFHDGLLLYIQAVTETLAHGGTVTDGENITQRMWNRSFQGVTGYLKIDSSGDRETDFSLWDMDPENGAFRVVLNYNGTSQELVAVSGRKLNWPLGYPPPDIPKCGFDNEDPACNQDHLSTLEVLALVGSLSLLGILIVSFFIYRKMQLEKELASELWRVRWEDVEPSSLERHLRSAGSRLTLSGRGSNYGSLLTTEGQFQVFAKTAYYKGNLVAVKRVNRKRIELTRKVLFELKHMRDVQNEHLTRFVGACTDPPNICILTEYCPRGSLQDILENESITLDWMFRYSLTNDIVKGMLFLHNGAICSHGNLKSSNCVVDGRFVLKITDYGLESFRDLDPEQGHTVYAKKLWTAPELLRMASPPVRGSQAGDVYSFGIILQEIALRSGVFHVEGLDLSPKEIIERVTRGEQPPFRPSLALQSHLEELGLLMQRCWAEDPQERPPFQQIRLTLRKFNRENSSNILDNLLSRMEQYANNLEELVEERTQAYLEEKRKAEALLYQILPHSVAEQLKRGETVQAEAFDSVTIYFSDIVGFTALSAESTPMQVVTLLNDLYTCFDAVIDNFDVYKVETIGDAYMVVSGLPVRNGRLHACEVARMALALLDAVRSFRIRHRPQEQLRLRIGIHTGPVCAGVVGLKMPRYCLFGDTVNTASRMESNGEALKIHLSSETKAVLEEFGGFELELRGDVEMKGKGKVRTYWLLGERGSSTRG
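HEK293 cells stably expressing human Npr1 and cGMP GloSensor pGS-40F, loaded 2 h with 2% GloSensor reagent, given compound 30 min at room temperature. Luminescence read before and 20 min after 0.1 nM hNppA.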
3T3 cytotox: kills NIH 3T3 cells. NIH 3T3 viability, CellTiter-Glo ATP luminescence, 48-72 h. Potency, µM (doses to about 96.7 µM), for the others: at the top dose activity change, negative = cytotoxicity, usual class: inhibitors. hit rate 4.3% among 94,000; note: nearly all actives have a fitted effect of over 55% in size
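ATP-dependent luminescence (CellTiter-Glo) served as the viability signal for NIH 3T3 cells treated with compound for 48 or 72 hr at 37 °C.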
Starred values were filed as active, the others as inactive; [ ] = another dose, or the depositor's remark. Hits are enriched below; roughly 10% of the tested compounds scored in any of these assays. Unless noted, calls come from the whole dose curve; as a rule, active = well fitted curve in the direction sought with a large enough effect; inconclusive = small, poorly fitted or top-dose-only effect, or another doubt; inactive = no such curve, though single readings can be large; an effect the other way counts as inactive or inconclusive. % is set by controls: 0 for no effect and ±100 for the full control effect; potency is the fitted concentration of half-maximal effect.

`COc1ccc(C(=O)N2CCN(Cc3ccccc3-c3cccnc3)CC2)cc1` gave HEK cytotox inconclusive, GPT2 inh inactive and 3T3 cytotox inconclusive.
Cc1ccc(C(=O)N2CCC(N3C(=O)c4c(c(C)nn4-c4ccccc4)C3C3CC3)C2)cc1 (centres undefined) was read as HEK cytotox 25µM* and 3T3 cytotox 18µM*.
O=C(NCCC1CCN(C(=O)Nc2ccccc2F)CC1)c1ccccc1F was read as HEK cytotox inconclusive, GPT2 inh inactive, Luciferase inh inactive, NPR1 antag 4% and 3T3 cytotox -21%.
Screening COC(=O)N1CCN(C(=O)c2nc3cccnc3n(-c3ccccc3OC)c2=O)CC1 returned HEK cytotox -7%, GPT2 inh inactive and 3T3 cytotox inactive.
COc1ccc(C(=O)NC2CCN(Cc3cccc(-c4ccc(F)c(F)c4)c3)CC2)cc1 was read as HEK cytotox inconclusive, GPT2 inh inconclusive and 3T3 cytotox 22µM*.
For Cc1ccc(C(=O)N2CCC3(CC2)Cc2ccccc2NC3=O)cc1 the results were HEK cytotox inconclusive, GPT2 inh inactive, Luciferase inh inactive, NPR1 antag -9%[70.6 µM] and 3T3 cytotox inconclusive.
CNC(=O)CCn1ncc2cc(OCc3ccccc3-c3cc(F)cc(OC)c3)ccc21 was read as HEK cytotox 71µM*, GPT2 inh -8%[88.5 µM], Luciferase inh inactive, NPR1 antag -6%[70.6 µM] and 3T3 cytotox inconclusive.
`CCN1c2cc(C(=O)Nc3ccc(Br)cc3)ccc2C(=O)N2CCCCC21` (centres undefined) gave HEK cytotox inconclusive, GPT2 inh 1%, Luciferase inh inactive, NPR1 antag -10% and 3T3 cytotox inconclusive.
COc1cccc(-c2cnc3n[nH]c(-c4ccc(F)cc4C)c3n2)c1 was read as HEK cytotox -23%[172 µM], GPT2 inh -34%[88.5 µM], Luciferase inh inactive, NPR1 antag -10%[70.6 µM] and 3T3 cytotox inconclusive.
For COc1cc2c(cc1-c1ccc(OC(F)(F)F)cc1)OCC(C)(C)CC2CO (centres undefined) the results were HEK cytotox 22µM*, GPT2 inh -15%[27.3 µM] and 3T3 cytotox inconclusive.
O=[S+]([O-])(c1ccccc1)N1CCN(c2nccc(Nc3ccccc3Cl)n2)CC1 was read as HEK cytotox inconclusive, GPT2 inh inactive and 3T3 cytotox 28µM*.
Cc1cc(=O)n(CC(=O)Nc2ccc(Cl)cc2)c(N2CCC(C)CC2)n1 was read as HEK cytotox 40µM*, GPT2 inh inactive, Luciferase inh inactive, NPR1 antag -19% and 3T3 cytotox inconclusive.
`OC[C@@H]1CN(C2CCC2)C[C@H]1c1nc(-c2ccncc2)no1` gave HEK cytotox -15%, GPT2 inh inactive, Luciferase inh 45µM*, NPR1 antag 2% and 3T3 cytotox -3%.
`CN1CCC(Oc2ccc(C(=O)NCCc3ccncc3)cn2)CC1` gave HEK cytotox -21%, GPT2 inh inactive, Luciferase inh inactive, NPR1 antag 5% and 3T3 cytotox 5%.
`Cc1cccc(-c2noc([C@@H]3Cc4nc[nH]c4CN3C(=O)NC3CCCCC3)n2)c1` gave HEK cytotox inconclusive, GPT2 inh inactive, Luciferase inh 40µM*, NPR1 antag -5%[70.6 µM] and 3T3 cytotox 71µM*.
`CN1CCCCCC(O)c2cc(C(=O)N3CCN(Cc4ccccc4)CC3)ccc21` (centres undefined) gave HEK cytotox 56µM*, GPT2 inh inactive, Luciferase inh inactive, NPR1 antag -24% and 3T3 cytotox inconclusive.
`COCC(=O)N1CCc2cn(CC(C)C)c3cccc(c23)C1` gave HEK cytotox 79µM*, GPT2 inh inactive, Luciferase inh inactive, NPR1 antag -11% and 3T3 cytotox inconclusive.
Screening Cc1nc(N2CCCC2)nc(N2CCC3(CC2)OCCCC3O)c1C (centres undefined) returned HEK cytotox -13%, GPT2 inh -23%, Luciferase inh inactive, NPR1 antag 0% and 3T3 cytotox -18%.

Source: PubChem BioAssay
